Measurements taken from the supplement of paper PMC13380429.

Tested on: Vero E6 infected with SARS-CoV-2
Assay: inhibition of SARS-CoV-2 cytopathic effect; higher = more antiviral protection, active = above 15
Details: 48 h

Measured: inhibition of SARS-CoV-2 cytopathic effect

Cc1nnc2ccc(-c3cccc(C(F)(F)F)c3)nn12
inactive: 1 nM -0.37% | 8.33 nM 3.68% | 100 nM 2.78% | 833.33 nM 1.93% | 10000 nM 2.16%

Cc1c(C)c2c(c(C)c1O)CCC(C)(COc1ccc(CC3SC(=O)NC3=O)cc1)O2 (stereo not given) [troglitazone]
inactive: 1 nM 1.07% | 8.33 nM 1.5% | 100 nM 1.01% | 833.33 nM 2.48% | 10000 nM 5.84%

CN(C)CCc1ccc(O)cc1 [hordenine]
inactive: 1 nM 0.04% | 8.33 nM -0.27% | 100 nM 0.47% | 833.33 nM -2.27% | 10000 nM -0.68%

O=C(CCc1ccc(O)cc1)c1c(O)cc(O)cc1O [phloretin]
inactive: 1 nM -0.18% | 8.33 nM -0.18% | 100 nM 6.09% | 833.33 nM -0.49% | 10000 nM -1.02%

CC(N)Cc1ccc(O)cc1 (stereo not given) [hydroxyamphetamine]
inactive: 1 nM 1.55% | 8.33 nM -1.8% | 100 nM 2.28% | 833.33 nM 0.63% | 10000 nM 1.86%

CCOC(=O)c1c(/C(C#N)=C\N)c2ccc(Cl)c(Cl)c2n1C
inactive: 1 nM -0.1% | 8.33 nM 0.69% | 100 nM 0.36% | 833.33 nM 0.1% | 10000 nM -2.18%

CCCCOCCOc1nc(-c2ccc(C(=O)O)c(F)c2)sc1C
inactive: 1 nM -0.86% | 8.33 nM -0.63% | 100 nM -1.87% | 833.33 nM -1.76% | 10000 nM 2.1%

O[C@@H]1CO[C@H]2[C@@H]1OC[C@@H]2O [isosorbide]
inactive: 1 nM -0.13% | 8.33 nM 1.81% | 100 nM 1.18% | 833.33 nM 3.22% | 10000 nM 3.05%
